Results with a measured potency or affinity are listed apart. Active and inactive are the calls of the source.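 The calls were made as follows: active = polarization signal falls with dose and the fitted half-maximal concentration is at or below ten times the sample's top valid dose; inconclusive = flat curve at 30 to 70% inhibition, or poor fit; inactive = signal rises, flat within 30%, or potency beyond limit.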
molecular target: Golgi-associated PDZ and coiled-coil motif-containing protein (Homo sapiens) (UniProt Q9HD26); assay: CAL PDZ peptide-binding inhibitors, dose response, biochemical, fluorescence polarization, Cerulean-tagged CAL PDZ, cherry-picks (AID 504773); settings: 1 h; series mostly up to 50 µM; activity change, negative = inhibition: at the top concentration;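 also: 0% = DMSO neutral wells and -100% = excess unlabeled competitor peptide wells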

SMILES | activity change, negative = inhibition
CC(C)CN1CCN(Cc2cccc3c2OCO3)CC1CCO (stereo unspecified) | 6.14% (inactive)
O=C1CN=C(c2ccccc2)c2oc3ccc(Br)cc3c2N1 | 11.9% (inactive)
COc1cc(/C=C2\C(=O)NC(=O)N(c3ccccc3)C2=O)c([N+](=O)[O-])cc1OC | 4.94% (inactive)
CSC1=NP(=S)(SC)N2CCCC2=C1C#N (stereo unspecified) | 13.6% (inactive)
c1ccc2[nH]c(CCNC3CCCCC3)nc2c1 | 7.1% (inactive)
Cn1c(=O)c2c(nc(-c3ccc(N(CCCl)CCCl)cc3)n2C)n(C)c1=O | 1.8% (inactive)
Cc1cc(C)c(C(=O)N2CCC3(CC2)OCCO3)c(C)c1 | -7.3% (inactive)
COc1ccc(CNCCc2c[nH]c3ccccc23)c(OC)c1OC | 8.02% (inactive)
O=C(c1ccc(F)cc1Cl)N1CCC2(CC1)OCCO2 | 20.1% (inactive)
O=c1[nH]c(CN2CC=C(c3ccccc3)CC2)nc2scc(-c3ccccc3)c12 | 6.71% (inactive)
COc1cc(C)cc(CN2CC=C(c3ccccc3)CC2)c1O | 9.35% (inactive)

Source: PubChem BioAssay AID504773 (Broad Institute, 2011)
